# Screens deposited in PubChem BioAssay by National Center for Advancing Translational Sciences (NCATS).
# Lassa entry inh – inhibitors of Lassa virus binding or cell entry; Lassa virus pseudotype entry inhibition, cell reporter; Potency, µM (highest dose often 37.9 µM), without a hit: at the highest dose activity change, negative = inhibition, most hits filed as inhibitors; 1.2% of 300,000 active; calls by dose curve; tested in HEK293 cells; further: nearly all actives have a fitted effect of over 50% in size
# AMA1-RON2 inh – AMA1-RON2 (P. falciparum) interaction inhibition | AlphaScreen AMA1-biotinylated RON2 peptide binding | Potency, µM (series often up to 58.2 µM), inactives show at the top dose activity change, negative = inhibition, usual class: inhibitors | 0.2% of 360,000 active | AID 720542;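 further: 0% = vehicle wells and -100% = peptide control; nearly all actives have a fitted effect of over 45% in size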
#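 AMA1 (3D7) with his tag at 25 nM final met compounds first, then biotinylated RON2 peptide at 25 nM; detection used donor plus acceptor beads, 10 µg/mL apiece, read by AlphaScreen after 30 min at room temperature.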
# MARV entry inh – Marburg virus entry inhibition; Marburg virus pseudotyped entry inhibition, cell reporter; Potency, µM (titrated, usually from 37.8 µM), inactives show top-dose activity change, negative = inhibition, most hits filed as inhibitors; 1.8% of 300,000 active; calls by dose curve; tested in HEK293 cells
# AmpC no deterg – inhibitors of E. coli AmpC beta-lactamase without detergent. AID 485341. P00811. 0.52% of 330,000 active. AmpC nitrocefin hydrolysis, absorbance 480 nm, 0.0001% Triton. Potency, µM (highest dose often 57.1 µM), without a hit: at the top dose activity change, negative = inhibition, usual class: inhibitors;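 further: plate controls were no compound for no effect and no enzyme for full effect; nearly all actives have a fitted effect of over 20% in size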
# Target sequence (P00811 whole entry, looked up): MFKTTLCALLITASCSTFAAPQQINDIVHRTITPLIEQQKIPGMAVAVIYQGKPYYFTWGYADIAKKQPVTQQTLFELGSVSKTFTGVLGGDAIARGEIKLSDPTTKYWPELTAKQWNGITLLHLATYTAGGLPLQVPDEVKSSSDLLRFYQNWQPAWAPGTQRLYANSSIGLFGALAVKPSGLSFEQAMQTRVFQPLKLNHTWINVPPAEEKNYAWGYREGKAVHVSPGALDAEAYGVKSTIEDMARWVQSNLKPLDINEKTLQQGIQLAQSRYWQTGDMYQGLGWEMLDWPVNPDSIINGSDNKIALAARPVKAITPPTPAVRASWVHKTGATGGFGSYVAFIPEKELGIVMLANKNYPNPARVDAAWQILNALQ
#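 20 mM phosphate pH 7.0 + 0.01% (detergent screen) or 0.0001% Triton X-100; 5.3 nM AmpC reagent; cpd preinc 15 min RT; nitrocefin (800 uM stock) to start; A480 q20 s × 4 min; Activity was normalised to no-enzyme and no-compound control wells.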
# AmpC detergent – blocks E. coli AmpC beta-lactamase in detergent assay; P00811; Potency, µM (highest dose often 114 µM), for inactives: at the highest dose activity change, negative = inhibition, actives largely listed as inhibitors; AmpC hydrolysis of nitrocefin, absorbance 480 nm, 0.01% Triton; 0.041% of 370,000 active;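 further: 0% = no-compound wells and -100% = no-enzyme wells; nearly all actives have a fitted effect of over 25% in size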
#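 AmpC (5.3 nM in the dispensed reagent) in 20 mM phosphate pH 7.0 with 0.01% (detergent screen) or 0.0001% Triton X-100 was preincubated with compounds for 15 min at room temperature. Nitrocefin was then added from an 800 uM solution, and hydrolysis was followed at 480 nm.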
# Active calls of the source: *; ? = inconclusive; . = not tested or not shown; ! = a repeat was not active; [ ] = dose if it differs, or a comment. An excerpt weighted towards active compounds, which were near 2.3% of everything screened. Unless noted, the call rests on the fitted dose curve; in most records, active means well fitted curve in the direction sought with a large enough effect; inconclusive means small, poorly fitted or top-dose-only effect, or another doubt; inactive means no such curve, though single readings can be large; an effect the other way counts as inactive or inconclusive. Unless noted, on the % scale 0 is the no-effect control and ±100 the full control effect; potency means the concentration at half of the fitted maximal effect.
SMILES,Lassa entry inh,AMA1-RON2 inh,MARV entry inh,AmpC no deterg,AmpC detergent
COc1c(C)cc(C(=O)C2CCCN(C(=O)c3cccc(-n4cccn4)c3)C2)cc1C (configuration not stated),?,-15%,-4%[46.1 µM],60%,-5%
COc1ccc(/C=C(/C(=O)c2cccs2)N2C=CC=CC2=C(C#N)C#N)cc1,.,-11%,-1%,-25%,-11%
Cc1sc(NC(=O)CN2C(=O)NC3(CCCC3)C2=O)nc1-c1ccc(F)cc1,-24%,17%,?,25µM*,?
C=CCN=C1N[C@@H](c2ccccc2)[C@H](C(=O)OC)[C@@H](C)N1CC,.,.,-25%[14.2 µM],.,.
COc1cc(C(=O)N/N=C/c2ccc3c(c2)c2ccccc2n3C)ccc1O,-29%,9%,?,-26%,-13%
O=S(=O)(c1ccc(F)cc1)N1CCC(n2c(C(F)(F)F)nc3cccnc32)CC1,3%[46.1 µM],.,.,.,-4%
COc1ccc(-c2nc3sc(CCNC(=O)C(=O)Nc4ccccc4C#N)c(C)n3n2)cc1,9%[46.1 µM],.,.,.,1%
CC1CC(C)CN(C(=O)/C=C/c2ccc([N+](=O)[O-])s2)C1 (configuration not stated),.,-17%,.,17%,-2%
O=C(N/N=C(/CC(=O)c1cccs1)C(F)(F)F)c1ccc(O)cc1,?,30%,-29%,7.9µM*,-6%
Cc1c(Cl)cccc1N1C(=O)[C@@H]2[C@H](ON(c3ccccc3)[C@H]2c2cccnc2)C1=O,.,.,2%,.,.
Cc1ccc(OCCn2c(NC(=O)c3ccco3)nc3ccccc32)cc1,-4%,97%,?,20µM*,9%
O=C(CCCCN1CCCCC1)c1ccccc1,9%[46.1 µM],1%,15%[46.1 µM],.,.
Cc1ccc(-c2noc(CNC(=O)COc3cc(C)c(Br)c(C)c3)n2)cc1,5%[46.1 µM],.,-1%[46.1 µM],.,13%
COc1ccc(Br)cc1/C=C/C(=O)c1ccc(NC(C)=O)cc1,4µM*,2%,?,42%,-7%
CN(C)c1ccc(N=Nc2cccc3ccoc23)cc1,.,14µM*,.,-10%,-18%
CCOC(=O)C1(c2ccccc2)CCN(CCC(=O)Nc2cccc(Br)c2)CC1,13µM*,-15%,2.8µM*,45%,0%
COc1ccc(NC(=O)c2ccc(-c3csc(C)n3)cc2)cc1,?,-2%,?,-4%,-2%
Cc1ccc(C(=O)Nc2sc3c(c2C(=O)O)CCCCC3)o1,7.9µM*,0%,6.3µM*,0%,-14%
COc1ccc(C2c3c(-c4ccccc4O)n[nH]c3C(=O)N2Cc2ccco2)cc1 (configuration not stated),0.58µM*,49%,-25%,-53%,-3%
COc1ccc(-c2cc(C(=O)N3CCN(c4ccccc4)CC3)c3ccccc3n2)cc1OC,4.5µM*,-2%,?,140%,-3%
Oc1c(N=Nc2ccc(F)cc2)ccc2ccccc12,?,1.8µM*,?,-9%,-12%
O=C(CSc1nc2c([nH]c3ccccc32)c(=O)n1-c1ccccc1)N1CCCC1,?,.,.,.,-2%
COC(=O)C1=C(C)OC(N)=C(C#N)C1c1ccc(OC)c(CSc2ccccn2)c1 (configuration not stated),-12%,-15%,-11%,0.22µM*,1%
CCC(C)NC(=O)C1CCN(C(=O)c2ccc(-n3ccc4ccccc43)s2)CC1 (configuration not stated),?,.,.,.,-3%
C=CCn1cc(/C=N/Nc2nc3ccccc3[nH]2)c2ccccc21,4.5µM*,-27%,?,-18%,-9%
SMILES,Lassa entry inh,AMA1-RON2 inh,MARV entry inh,AmpC no deterg,AmpC detergent
CCOC(=O)c1c(C)oc2c1c(C=NCc1ccccn1)c(O)c1ccccc12,14µM*,47%,?,21%,0%
COc1ccc(C2c3c(-c4ccccc4O)n[nH]c3C(=O)N2CCc2ccc(OC)c(OC)c2)cc1 (configuration not stated),5µM*,-8%,?,5%,-3%
COc1ccc(O)c(CN2CCCC(C(=O)c3ccccc3SC)C2)c1 (configuration not stated),-6%,?,?,-24%,2%
C(=C\c1ccccc1)/CN1CCN(C(c2ccccc2)c2ccccc2)CC1,15µM*!,-9%,21µM*!,-37%,?
O=C(NNC(=O)C12CC3CC(CC(C3)C1)C2)c1cnccn1,7%,11%,-14%,-15%,-1%
COc1ccc(NS(=O)(=O)c2ccc(O)c(NC(=O)c3ccc(S(=O)(=O)N4CCCCCC4)cc3)c2)cc1,-4%,5%,?,?,-7%
Cc1cccnc1Nc1nc(-c2ccccn2)cs1,7.1µM*,-89%,?,-45%,?
Cc1nc(-c2ccc(C(=O)Nc3ccccc3F)cc2)cs1,?,-4%,?,-30%,?
Clc1ccc(-c2noc3ncnc(NCCc4ccccc4)c23)cc1,4µM*,.,.,.,-7%
O=C(Cn1cc(S(=O)(=O)Cc2ccc(F)cc2)c2ccccc21)NCCc1ccccc1,22%[46.1 µM],.,.,.,3%
CCCCOC(=O)Nc1ccc(N2CCCCC2)cc1,8.9µM*,?,?,-1%,-10%
O=C(Cn1cc(COc2ccc([N+](=O)[O-])cc2)nn1)c1ccc(O)cc1,5%[46.1 µM],.,.,.,.
Cc1ccc2nc(N(Cc3cccnc3)C(=O)c3ccco3)sc2c1,15%[46.1 µM],.,.,.,0%
CCC1CCCCN1C(=O)CSc1nnc(-c2cccc(Cl)c2)o1 (configuration not stated),.,-7%,.,5µM*,?
CCNC(=S)N/N=C/c1cc(C)n(-c2ccc(Cl)cc2)c1C,?,12%,?,28µM*,1%
C=CCN1C(=O)CSc2ccc(C(=O)NCCC3=CCCCC3)cc21,7.3µM*,7%,?,-24%,-15%
Cc1cc2cc(CN(CCN(C)C)C(=S)NCc3ccco3)c(=O)[nH]c2cc1C,-23%,-9%,?,106%,-5%
COc1ccc(-c2cc(C(=O)N3CCCCCC3)c3ccccc3n2)cc1,17%,1%,-11%,69%,-6%
CCCc1nc2c(C)ccc(C)c2c(N)c1CC,-24%,-12%,9.2µM*,-5%,-15%
CCOc1cc2sc(N3CCC(C(=O)Nc4ccccc4Cl)CC3)nc2cc1Br,.,.,4%[46.1 µM],.,-10%
N#CC(C#N)=C(Nc1ccc(F)cc1)SCc1cccc(Br)c1,?,-1%[11.6 µM],?,-53%,-9%
N#CC(C#N)=c1ccc2c(c1)NC1(CCCCC1)N=2,?,22µM*,?,-14%,3%
O=C(Nc1ccc(S(=O)(=O)N2CCCC2)cc1)c1ccc(CN2CCOCC2)cc1,?,-2%,?,0%,-13%
COc1ccc(C2CC(C(F)(F)F)n3nc(C(=O)NCc4c(C)nn(C)c4C)c(Cl)c3N2)cc1 (configuration not stated),-38%,-5%,10µM*,186%,?
Fc1cccc(CN2CCc3nc(Nc4ccc5c(c4)OCCO5)ncc3C2)c1F,0%[46.1 µM],.,.,.,0%
COCCCN(C(=S)NC(=O)C(C)(C)C)c1c(N)n(Cc2ccccc2)c(=O)[nH]c1=O,.,60%,.,-15%,10%
COc1ccc(COC(=O)NNC(=O)c2ccc(OC)cc2)cc1,1.3µM*,9%,7%,-19%,?
